# Bioassay records (PubChem BioAssay)
# SMARCA2 act – SMARCA2 (BRM) function activators, primary screen, cell-based, luminescence, high throughput | MG213 cells, MMTV-luciferase reporter, dexamethasone, overnight | activation, % at 9.1 µM | 370,000 compounds, 1% hits; in the data active means activation above about 7.8%;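 further: 0% = vehicle wells and 100% = reference activator wells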
# 697 NFkB inh – inhibitors of PMA/ionomycin-induced NF-kB reporter, 697 cells, primary screen, B-cell NF-kB inhibitor project, cell-based, luminescence, uHTS. 697 B-cell NF-kB luciferase reporter, 16 h. 330,000 compounds, 0.33% hits. inhibition, % at 4 µM; in the data active means inhibition above about 35%
# Gli-Sufu antag – Gli-Sufu pathway antagonists, primary screen, luciferase luminescence, Sufu-KO-LIGHT cells, uHTS; 340,000 compounds, 0.74% hits; AID 588413, 2011; inhibition, % at 5 µM; Sufu-KO-LIGHT fibroblasts, Gli luciferase reporter luminescence;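 active means inhibition above about 55%, limit read from the data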;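 further: 0% = DMSO-treated cells and 100% = wells with medium but no cells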
# esBAF inh – Bmi1 luciferase reporter increase in mESCs, primary screen, esBAF inhibitor project, mouse ES cells, Bmi1 luciferase knock-in, single point | 350,000 compounds, 2% hits | AID 602393, 2012 | reporter increase, % at 12.5 µM | 24 h; 100% = twice the neutral-well signal; in the data active means activation above about 40%; inconclusive means no clear call, values can overlap the other calls;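 further: 0% = median of the plate's neutral control wells and 100% = double that signal; a rise in the Bmi1 reporter signal indicates esBAF inhibition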
# Jurkat NFkB inh – inhibitors of induced NF-kB luciferase reporter, primary screen, TCR NF-kB activation inhibitor project, cell-based, luminescence, uHTS; inhibition, % at 4 µM; AID 435003, 2010; Jurkat, PMA/ionomycin-induced NF-kB luciferase reporter; 330,000 compounds, 0.53% hits; in the data active means inhibition above about 50%
# SMARCA2 act conf – SMARCA2 (BRM) function activators, confirmation, cell-based, luminescence, triplicate | 3,500 compounds, 30% hits | MG213 cells, MMTV-luciferase with dexamethasone, overnight; MG213 cells expressing E1A, Rb sequestered; DMSO wells 0%, reference activator 100% | activation, % at 9.1 µM | shares compounds with SMARCA2 act;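 active means activation above its plate's cutoff, the mean activation of tested wells plus 3 SD, cut at about 7.9% in these data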
# GAL4-VP16 Luc – GAL4-VP16 luciferase reporter activation, counter-screen for SMARCA2 (BRM) activator project, cell-based, pG5luc, luminescence, high throughput. HEK293 GAL4-VP16 pG5luc reporter; scaled: DMSO wells 0%, SAHA wells 100%. shares compounds with SMARCA2 act. 3,500 compounds, 41% hits. activation, % at 9.1 µM;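 active means activation above the solvent-only control well mean plus 3 SD, averaged across control plates, cut at about 5.2% in these data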
# * marks the source's active call; other numbers are inactive results; ? = inconclusive; / = no result given. In the library only some 3.3% were active in any assay of this set; here they are far more common.
SMILES,SMARCA2 act,697 NFkB inh,Gli-Sufu antag,esBAF inh,Jurkat NFkB inh,SMARCA2 act conf,GAL4-VP16 Luc
CO[C@H]1CN(C)C(=O)c2ccc(NC(=O)c3cc(C)on3)cc2OC[C@@H](C)NC[C@H]1C,/,/,/,-1,/,/,/
c1ccc(C2=NCCCO2)cc1,3,/,/,-7,/,/,/
CC(=O)c1cccc(NC(=O)CSc2nc3ccccc3c(=O)n2CCCN2CCOCC2)c1,-2,1,4,1,10,/,/
O=C(CCCOc1ccccc1)Nc1ccc(Br)cc1,1,-2,0,12,-20,/,/
Cc1noc(C)c1S(=O)(=O)N(C)C[C@@H]1OCCCC[C@@H](C)Oc2ccc(NC(=O)NC3CCCCC3)cc2C(=O)N([C@H](C)CO)C[C@H]1C,/,/,/,2,/,/,/
O=C(O)/C=C/c1ccc([N+](=O)[O-])o1,-4,8,3,/,5,/,/
O=C(Cn1sc2ccccc2c1=O)Nc1ccccc1,12*,/,/,-1,/,6,0
COc1ccc(C(=O)Nc2ccc3c(c2)OC[C@@H](C)N(C(C)=O)C[C@@H](C)[C@H](OC)CN(C)C3=O)cc1,/,/,/,-2,/,/,/
C[C@H](NC(=O)[C@@H]1[C@@H](CO)[C@@H]2Cn3c(ccc(C4=CCCCC4)c3=O)[C@H]1N2)c1ccccc1,/,/,/,1,/,/,/
N/C(Cc1cccs1)=N\OC(=O)COc1ccccc1Cl,8.4*,-48,-37,40,-31,4,6.8*
Oc1ccccc1-c1nnc(COc2ccc(Cl)cc2Cl)o1,9.3*,-98,-25,12,-111,5,13*
COc1cc(C=Nn2c(-c3cc(-c4ccccc4)n[nH]3)n[nH]c2=S)ccc1OC(C)=O,14*,/,/,/,/,10*,3
C[C@@H](O)C#Cc1cnc2c(c1)C(=O)N([C@@H](C)CO)C[C@H](C)[C@@H](CN(C)C(=O)CC1CC1)O2,/,/,/,-2,/,/,/
COc1ccc(OC)c(S(=O)(=O)Nc2c(F)cccc2F)c1,10.0*,-2,3,-8,16,-4,-1
CCCOc1ccc(-c2nnc(N)s2)cc1,9.6*,-82,-52,?,-56,11*,8.0*
Cc1ccsc1/C=N/Nc1nc2ccccc2[nH]1,12*,/,-47,/,/,13*,15*
Nc1nc(SCc2ccccn2)c2ncn(C3CCCC3)c2n1,8.2*,/,-13,44*,/,5,4
CC(=O)Nc1cc(C(=O)OCC(=O)c2ccccc2)ccc1C,8.3*,-70,/,/,-45,6,10*
CCC(=O)Oc1ccc2oc(=O)cc(C)c2c1,13*,1,-2,8,-4,-1,0
CO[C@H](CN(C)Cc1cc(F)ccc1F)[C@H](C)CN([C@H](C)CO)S(=O)(=O)c1ccc(Cl)cc1,/,/,/,-3,/,/,/
O=S(=O)(/N=C(/NC(=S)Nc1ccccc1)c1ccccc1)c1ccc(Cl)cc1,8.8*,-94,-60,68*,-51,9.2*,6.4*
S=c1[nH]nc(-c2cc(-c3ccccc3)n[nH]2)n1/N=C/c1ccccc1,4,-22,9,3,1,/,/
Cc1ccc(-c2cn3cccc(C)c3n2)cc1,14*,/,-2,/,/,4,12*
COc1ccc([C@H](C)NC[C@H](O)c2ccc(O)c(NC=O)c2)cc1,/,0,-10,2,-7,/,/
O=C(CCC(=O)c1cccs1)NC(c1ccccc1)c1ccccc1,9.0*,24,20,-8,10,-1,0
SMILES,SMARCA2 act,697 NFkB inh,Gli-Sufu antag,esBAF inh,Jurkat NFkB inh,SMARCA2 act conf,GAL4-VP16 Luc
COc1ccc(C(c2nnnn2C(C)(C)C)N2CCN(c3nc4ccccc4s3)CC2)cc1 (configuration not stated),9.2*,/,-5,-1,/,-1,1
COc1cc(C=NN=c2sc3ccccc3n2C)ccc1OCCO,11*,/,/,/,/,10*,12*
C[C@H](NC(=O)C[C@H]1CC[C@H]2[C@@H](COC[C@@H](O)CN2C)O1)c1ccccc1,/,/,/,-4,/,/,/
O=C(C[C@H]1CC[C@@H]2[C@H](COC[C@@H](O)CN2S(=O)(=O)c2cccc(F)c2)O1)Nc1ccc(-c2ccccc2)cc1,/,/,/,-4,/,/,/
Cc1ccc(/C=C/C(=O)Nc2ncc(C)s2)o1,8,-1,-96,/,-36,/,/
COc1ccc(-c2nn3c(C4CCCCC4)nnc3s2)cc1OC,12*,6,4,-1,0,7,4
COc1ccc(/C=N/NC(=O)c2ccncc2)cc1CN1CCOCC1,-3,9,2,-2,0,/,/
Cc1c(C(=O)OCC(=O)N2CCC(C)CC2)oc2ccccc12,9.2*,-13,-3,27,2,-1,4
N/C(Cc1cccs1)=N\OC(=O)COc1ccc(Br)cc1Cl,8,-74,-56,16,-45,/,/
O=C(C[C@@H]1C[C@H]2c3cc(NC(=O)c4cccnc4)ccc3O[C@H]2[C@@H](CO)O1)NCc1ccccc1F,/,/,/,2,/,/,/
Cc1noc(C)c1NC(=O)N1C[C@@H](O)COC[C@H]2O[C@H](CC(=O)NCC3CCCCC3)CC[C@@H]21,/,/,/,-4,/,/,/
Cc1ccc2cc(NC(=O)CC(CC(=O)O)c3ccccc3)ccc2n1 (configuration not stated),-3,2,13,-7,7,/,/
O=C(Nc1ccc(F)cc1)N1[C@@H](CO)[C@@H]2c3ccccc3NC[C@@H]21,/,/,/,3,/,/,/
CO[C@@H]1CN(C)C(=O)c2ccc(NC(=O)C3CCCC3)cc2OC[C@@H](C)N(CCC(F)(F)F)C[C@@H]1C,/,/,/,7,/,/,/
S=C1SCN(Cc2cccnc2)CN1Cc1cccnc1,12*,-4,28,/,15,-8,0
Cc1ccc(NC(=O)c2ccc(Cn3cc(Br)cn3)o2)cc1,1,6,-6,5,12,/,/
C[C@@H]1CCCCO[C@@H](CN(C)Cc2ccc(C(F)(F)F)cc2)[C@H](C)CN([C@@H](C)CO)C(=O)c2cc(NC(=O)Nc3ccc4c(c3)OCO4)ccc2O1,/,/,/,7,/,/,/
O=C(OCC(=O)N1CCCC1=O)c1nc(Cl)c(Cl)c(Cl)c1Cl,34*,-33,0,-12,-3,7,4
